Bioassay records as filed in PubChem BioAssay.
The list is not random: actives were taken first. Their share in the collection is about 2.4%.
D2 PAM-1: Beta-Arrestin HTS for Positive Allosteric Modulators of the Human D2 Dopamine Receptor: Potentiators; DiscoveRx D2 beta-arrestin cells, luminescence, 90 min; 100% = 57 uM dopamine signal; potentiation, % (no concentration beside the values); 360,000 compounds, 0.23% hits; AID 624464, 2012; in the data active = potentiation above about 50%
Target sequence (P14416 whole entry, looked up): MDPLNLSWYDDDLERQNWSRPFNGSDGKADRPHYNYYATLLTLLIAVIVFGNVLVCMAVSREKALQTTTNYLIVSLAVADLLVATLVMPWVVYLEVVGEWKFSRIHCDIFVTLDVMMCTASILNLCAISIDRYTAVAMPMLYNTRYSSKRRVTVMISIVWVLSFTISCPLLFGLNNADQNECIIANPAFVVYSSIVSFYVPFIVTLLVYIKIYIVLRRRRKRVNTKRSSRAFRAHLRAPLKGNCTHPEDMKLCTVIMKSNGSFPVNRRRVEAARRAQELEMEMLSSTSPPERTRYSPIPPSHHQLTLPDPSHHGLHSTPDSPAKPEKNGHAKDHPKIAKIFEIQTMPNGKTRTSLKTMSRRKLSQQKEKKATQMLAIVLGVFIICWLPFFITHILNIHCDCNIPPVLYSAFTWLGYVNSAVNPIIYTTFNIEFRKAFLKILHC
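D2 cells co-treated with compound plus 50 nM dopamine (EC20) for 90 min at 37 deg C to detect potentiation. Beta-arrestin recruitment was read as enzyme-fragment luminescence after 1 h at ambient temperature. Full response was set by 57 uM dopamine.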
D2 antag: HTS Assay for Allosteric Antagonists of the Human D2 Dopamine Receptor: Primary Screen for Antagonists; D(2) dopamine receptor (Homo sapiens), P14416; HEK293 TREx D2 cells, calcium flux, dopamine EC80; inhibition, % at 10 µM; 340,000 compounds, 2% hits; AID 485344, 2010; in the data active = inhibition above about 30%; inactive = below that, where a call was filed; note: 0% is about no effect
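Read-out: kinetic calcium fluorescence (1 cycle/s) in inducible HEK293 T-REx D2 cells after an EC80 dopamine addition that followed 180 s compound preincubation. Loss of the dopamine response indicates antagonism.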
D2 PAM-2: HTS Assay for Positive Allosteric Modulators of the Human D2 Dopamine Receptor: Primary Screen for Potentiators. HEK293 T-REx D2, calcium flux, EC20 dopamine potentiation. 340,000 compounds, 0.34% hits. potentiation, % at 10 µM. AID 485347, 2010;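 active = potentiation over 3 SD above the plate norm, cut at about 30% in these data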; note: 0% is about no effect
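Calcium flux readout, no-wash dye, 1 read/s. Inducible HEK293 Trex D2 line, overnight 30 C. Compound alone 180 s (agonist flags), then EC20 dopamine, another 180 s to score potentiation.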
D2 ag-1: Beta-Arrestin HTS for Positive Allosteric Modulators of the Human D2 Dopamine Receptor: Agonists | DiscoveRx PathHunter D2 beta-arrestin, luminescence, 90 min; 100% = 57 uM dopamine signal | activation, % (concentration not given with the values) | 360,000 compounds, 0.084% hits | AID 624465, 2012; in the data active = activation above about 40%
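Agonist mode: compounds alone added to overnight-plated D2 PathHunter cells for 90 min at 37 C, with 57 uM final dopamine (EC100) defining full response. Beta-arrestin recruitment detected by chemiluminescent reagent, read after 1 h at ambient temperature.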
D2 ag-2: HTS Assay for Allosteric Agonists of the Human D2 Dopamine Receptor: Primary Screen for Agonists | D(2) dopamine receptor (Homo sapiens), P14416 | HEK293 T-REx D2 cells, calcium flux agonist mode | activation, % at 2 µM | 340,000 compounds, 0.53% hits | AID 485358, 2010;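 active = activation over 3 SD above normal in the single-dose calcium agonist read, cut at about 30% in these data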; note: 0% is about no effect
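Agonism is scored from calcium flux in a force-coupled, inducible HEK293 cell line expressing D2, read kinetically for 180 s after compound addition against dopamine controls.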
Starred values were filed as active, the others as inactive; u = inconclusive; x = no result given.

SMILES	D2 PAM-1	D2 antag	D2 PAM-2	D2 ag-1	D2 ag-2
Cc1nc2ccccc2c(C)c1C(=O)c1ccccc1	-9.0	30.1*	7.2	-1.0	1.3
CCC(C)(C)C(=O)Nc1nnc(CCc2ccccc2)s1	-4.6	43.8*	1.4	-1.4	-0.3
Cc1ccc(C(=O)CN(C(=O)c2ccc(Cl)cc2)N2C(=O)CCC2=O)cc1	-48.7	30.5*	-21.3	-5.2	-1.3
Nc1ccc(-c2c3ccc(=O)cc-3oc3cc(O)ccc23)cc1C(=O)O	-13.6	-32.8	-5.3	-10.0	91.6*
COc1ccc(-n2nc(C(=O)NCC(=O)N3CCCC(C)C3)c3ccccc3c2=O)cc1Cl (stereo not given)	2.4	-17.6	31.5*	4.6	-0.1
CC(=O)c1sc2nsc(SCCN3CCCCC3)c2c1N	-14.3	-14.4	-3.3	1.9	4.6
CCCCCC(=O)Nc1cc(N(C)C)nc2ccccc12	-20.6	35.2*	-12.1	-9.1	-1.3
COc1ccccc1CCNC(=O)Cn1ccc2cc(S(=O)(=O)N3CCCCC3)ccc21	x	x	-3.0	x	0.7
COC(=O)c1ccc2c(=O)n(CCCCCC(=O)N3CCN(c4cccc(C)c4C)CC3)c(=O)[nH]c2c1	x	x	2.7	x	6.9
O=C(NCCC1=CCCCC1)c1ccc2c(=O)n3nc(Nc4ccccc4)sc3nc2c1	x	x	7.2	x	-0.3
Fc1ccccc1CN1CCC(Cc2ccccc2)CC1	-9.4	3.5	-1.9	-3.8	-1.7
COc1ccc(OCC(=O)N/N=C\c2ccco2)cc1	3.5	-0.8	-1.5	3.0	0.1
O=S(=O)(Nc1c(O)ccc2ccccc12)c1ccccc1	13.6	x	x	41.9*	x
CN(CC(=O)Nc1ccc(C#N)cc1)Cc1ccc(Cl)c(Cl)c1	-7.3	-18.2	-6.8	-0.8	-0.4
CCN(C(=O)COC(=O)CCc1ccc(OC)cc1)c1c(N)n(Cc2ccccc2)c(=O)[nH]c1=O	10.7	33.8*	6.3	0.1	0.1
OCc1cnc(SCc2ccccc2)n1Cc1ccccc1	-5.9	-1.7	0.9	-0.7	-0.3
COc1ccc(NC(=O)C2CC(=O)N(c3cccc(C)c3C)C2)cc1 (stereo not given)	-8.6	31.1*	-12.7	-3.4	0.3
Cc1ccc(-n2ncc3c(NCCCN(C)C)ncnc32)cc1Cl	x	x	-13.2	x	-0.7
COc1cc(C(=O)N(Cc2ccc(F)cc2)Cc2ccco2)cc(OC)c1OC	x	x	7.1	x	-1.0
Cc1cc(C(=O)CSc2nnc(-c3ccc(F)cc3)o2)c(C)n1CC1COc2ccccc2O1 (stereo not given)	-4.2	41.2*	-8.5	-0.7	-0.2
Cc1ccc(S(=O)(=O)c2nc(-c3ccccc3)oc2N2CCCCCC2)cc1	x	x	-3.6	x	0.6
O=C(NCCc1ccc(Cl)cc1)C1CCN(S(=O)(=O)c2cccs2)CC1	-4.6	16.3	-4.0	-3.4	0.2
COc1ccc(CNS(=O)(=O)c2ccc3c(c2)N(C(C)=O)CCO3)cc1	-21.2	-2.0	-20.1	-2.4	0.8
CCOc1ccccc1-c1noc(CSc2nnc(-c3ccncc3)n2-c2ccc(F)cc2)n1	x	x	8.5	x	3.7
CC(=O)C(=Nc1ccc(Cl)cc1Cl)NNc1cccc(Cl)c1	125.3*	-15.4	-6.0	u	-1.0
SMILES	D2 PAM-1	D2 antag	D2 PAM-2	D2 ag-1	D2 ag-2
Cc1oc(-c2cccc(F)c2)nc1CN1CCCCC1CCn1cccn1 (stereo not given)	-7.0	45.2*	-21.4	-3.4	1.3
O=S1(=O)c2ccccc2N(Cc2ccccc2Cl)c2ccccc21	x	x	16.0	x	-1.7
CCOc1ccccc1NC(=O)c1cccc(NC2=NC3CS(=O)(=O)CC3S2)c1 (stereo not given)	0.1	0.3	2.6	-4.2	-0.3
CC1CCN(S(=O)(=O)c2cc(C(=O)Nc3ccc(Br)cc3F)n(C)c2)CC1	x	x	2.8	x	-1.5
CC1CCCN(C(=O)c2ccc3c(c2)OCO3)C1 (stereo not given)	-13.0	5.9	-1.3	-7.2	-0.1
OCC1(Cc2ccc(Cl)cc2)CCN(Cc2ccccc2F)CC1	-25.2	-4.5	-16.9	-4.6	1.1
CCCn1c(N)c(NCCN2CCOCC2)c(=O)n(CC(=O)NCc2ccccc2)c1=O	-1.5	32.7*	2.5	-2.7	1.2
